The whole screen tested about 390,000 compounds, of which about 4,700 (1.2%) were called active. Another 4% or so got no clear call; they are omitted. The sample holds actives, similar compounds and a random draw of the others, so the mix is not that of the screen. Values without a mark were called inactive. The call rests on the fitted dose curve; in most records, active means well fitted inhibition curve with a large enough effect; inconclusive means small, poorly fitted or top-dose-only effect, or another doubt; inactive means no such curve, though single readings can be large or run the other way.
On the % scale 0 is the no-effect control and ±100 the full control effect; potency means the concentration at half of the fitted maximal effect.

Chain of DNA polymerase eta (Homo sapiens) (Q9Y253 whole entry, looked up): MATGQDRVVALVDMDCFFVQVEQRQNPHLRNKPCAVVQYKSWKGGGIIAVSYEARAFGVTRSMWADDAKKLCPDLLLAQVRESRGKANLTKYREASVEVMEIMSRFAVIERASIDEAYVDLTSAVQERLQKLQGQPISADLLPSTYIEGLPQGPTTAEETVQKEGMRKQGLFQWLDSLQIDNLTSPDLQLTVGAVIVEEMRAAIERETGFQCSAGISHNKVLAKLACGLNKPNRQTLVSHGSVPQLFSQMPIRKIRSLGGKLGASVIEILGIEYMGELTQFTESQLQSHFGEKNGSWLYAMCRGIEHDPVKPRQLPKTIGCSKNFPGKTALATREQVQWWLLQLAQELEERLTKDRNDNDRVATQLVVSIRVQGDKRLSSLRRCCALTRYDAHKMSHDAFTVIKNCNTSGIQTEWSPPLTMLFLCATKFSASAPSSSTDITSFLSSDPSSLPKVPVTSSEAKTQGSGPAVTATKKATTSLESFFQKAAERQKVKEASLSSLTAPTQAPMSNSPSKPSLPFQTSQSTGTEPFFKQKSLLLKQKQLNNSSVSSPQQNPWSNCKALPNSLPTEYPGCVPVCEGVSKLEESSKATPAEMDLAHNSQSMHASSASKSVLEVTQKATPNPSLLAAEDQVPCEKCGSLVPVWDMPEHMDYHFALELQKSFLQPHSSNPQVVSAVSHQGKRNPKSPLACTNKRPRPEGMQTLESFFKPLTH

This test addresses DNA polymerase eta (Homo sapiens) (UniProt Q9Y253). The test can be described thus: qHTS for Inhibitors of Polymerase Eta. The settings on record: recombinant Pol eta, fluorescent DNA replication assay; series mostly up to 114 µM; activity change, negative = inhibition: at the top concentration. An excerpt: The Y-family of DNA polymerases, such as Pol eta, are specifically involved in DNA repair. Pol eta copies undamaged DNA with a lower fidelity than other DNA-directed polymerases. However, it accurately replicates UV-damaged DNA; when thymine dimers are present, this polymerase inserts the complementary nucleotides in the newly synthesized DNA, thereby bypassing the lesion and suppressing the mutagenic effect of UV-induced DNA damage. […] Thus, while pol eta's (and most likely iota's) normal function is to protect humans against the deleterious consequences of DNA damage, under certain conditions they can have deleterious effects on human health. As a consequence, we propose to utilize a high throughput replication assay to identify small molecule inhibitors of pol eta. In a collaboration between the National Institute of Child Health & Human Development (NICHD) and NIH Chemical Genomics Center, a high-throughput, fluorescent screen was developed to screen the NIH Molecular Libraries Small Molecule Repository (MLSMR). This screen is used to identify inhibitors of pol eta. NIH Chemical Genomics Center [NCGC] NIH Molecular Libraries Probe Centers Network [MLPCN] MLPCN Grant: MH090825 Assay Submitter (PI): Roger Woodgate, NICHD)
Three microliters of reagents (buffer in column 3 and 4 as negative control and 10 nM Pol eta in columns 1, 2, and 5-48) were dispensed into a 1,536-well black solid-bottomed plate. Compounds (23 nL) were transferred via Kalypsys pin tool equipped with 1536-pin array. The plates were then incubated for 15 min at room temperature, and 1 µL substrate (50 nM final concentration) was added to start the reaction and kinetically read twice at 0 min and 10 min on the Viewlux reader
Background: Quantitative high-throughput screening tests each substance at several concentrations.
`Cc1ccccc1C(=O)N1CCC(C(=O)Oc2ccc(C#N)cc2)CC1`: the “activity change, negative = inhibition” value was 6.45%. Consider `COc1ccc(-c2nc3c(c(SCC(=O)Nc4ccc(C(=O)O)cc4)n2)Cc2ccccc2O3)cc1`, for which the Potency is 7.94 µM (active). `CCN(C(=O)COC(=O)/C=C/c1nc2ccccc2s1)C1CCS(=O)(=O)C1` (stereo not drawn): the “activity change, negative = inhibition” value is -11.5%. Take `Cc1cccc(-c2nc(SCc3ccc(Br)cc3)n3[nH]c(=O)cc3n2)c1`: the “activity change, negative = inhibition” value was -7.93%. As for `O=c1c2ccccc2n(Cc2cccc(Cl)c2)c(=O)n1Cc1ccccc1`, the “activity change, negative = inhibition” value is -6.01%.

On to `Cc1ccc(CCNC(=O)c2ccc(CNS(=O)(=O)c3ccc(C)cc3)cc2)cc1`, for which the “activity change, negative = inhibition” value was -15.1%. For the molecule `O=C(CCNC(=O)c1ccccc1)NN=Cc1ccc(Br)o1`, the Potency is 56.2 µM (active). `COc1cccc(NC(=O)CN(C)C(=O)c2cc(Cl)nc3ccccc23)c1`: the “activity change, negative = inhibition” value is -1.6%.

Consider `Cc1oc2ccc(O)c(CN3CCOCC3)c2c1C(=O)Nc1cccc(Cl)c1C`, for which the “activity change, negative = inhibition” value was -14.5%. Same read-out and setting: in the case of `CC1=C(C(=O)OCc2ccc(C)cc2)C(c2ccccc2Cl)CC(=O)N1` (stereo not drawn) it was -16.9%; in that of `COc1ccccc1CNc1nccn(-c2ccc(F)cc2)c1=O`, -5.47%; in that of `O=C(O)c1c(CNCc2cccc(F)c2)c2ccccc2n1Cc1ccccc1`, -0.34%. Turning to `CCc1ccc(NS(=O)(=O)c2ccc3[nH]cc(C(=O)NCCc4cccc(C)c4)c(=O)c3c2)cc1`, the “activity change, negative = inhibition” value was -14.7%. The same measure, in the same setting: in the case of `CCNC(=O)CC1C(=O)N(c2ccc(F)cc2)C(=O)N1Cc1ccc(C)cc1` (stereo not drawn) it was -12.7%.

On to `Cc1ccc(C)c(NC(=O)CSC2=Nc3ccccc3N=C(c3ccc(F)cc3)C2)c1`, for which the “activity change, negative = inhibition” value was -6.54%. Take `Cc1ccc(CNC(=O)c2c(O)nc3c(C)cccn3c2=O)cc1`: the “activity change, negative = inhibition” value was -8.77%. In the case of `COc1ccc(CNC(=O)c2cc3c(s2)-c2ccccc2OC3)cc1`, the “activity change, negative = inhibition” value was -11.9%.

In the case of `COc1ccccc1-c1nnc(C2CCN(C(=O)c3ccc(Cl)cc3)CC2)o1`, the “activity change, negative = inhibition” value is -19.5%.

For the molecule `CC1(C)N=C(SCc2ccccc2Cl)c2ccccc2N1`, the “activity change, negative = inhibition” value is -4.35%. Turning to `CCOC(=O)c1ccc(CSc2nnc3cc(C)c4ccccc4n23)cc1`, the “activity change, negative = inhibition” value was -15%. `Cc1cc(O)c(C(=O)/C=C/c2c(F)c(F)c(F)c(F)c2F)c(=O)o1`: the Potency is 35.5 µM (active).

As to `COc1ccc(CCNc2ncnc3onc(-c4ccc(Cl)cc4)c23)c(OC)c1`, the “activity change, negative = inhibition” value was -16.4%. Take `Cc1ccc(OCC(=O)Nc2ccc3oc(=O)ccc3c2)cc1C`: the “activity change, negative = inhibition” value is 2%. Take `O=C(CN1CCSc2ccccc21)N1CCN(c2ccccc2)CC1`: the “activity change, negative = inhibition” value was -9.53%. On to `CCC(=O)N1CCc2cc(Br)cc(S(=O)(=O)CCC(=O)N3CCN(c4ccc(F)cc4)CC3)c21`, for which the “activity change, negative = inhibition” value is -12.4%.

On to `COc1ccc(C2C(=O)N(C3CCCCC3)CC(=O)N2Cc2ccccc2Cl)cc1OC` (stereo not drawn), for which the “activity change, negative = inhibition” value was -3.95%.

Regarding `Cc1cc(=O)[nH]c(SCc2ccc(Cl)cc2)n1`, the “activity change, negative = inhibition” value is -11.7%. As to `CCCCn1cc(S(=O)(=O)c2ccc(OCC)cc2)c(=O)c2cc(OC)c(OC)cc21`, the “activity change, negative = inhibition” value is -18.6%. As for `Cc1cccc(OCCCC(=O)Nc2sc3c(c2C(N)=O)CCC(C)C3)c1` (stereo not drawn), the “activity change, negative = inhibition” value was -9.18%.

For the molecule `COc1ccc(Cn2c(C(=O)O)c(CNCCc3cccs3)c3ccc(OC)cc32)cc1`, the “activity change, negative = inhibition” value is -16.6%. As for `O=C(Nc1ccc2cn[nH]c2c1)c1ccc(S(=O)(=O)N2CCOCC2)cc1`, the “activity change, negative = inhibition” value was -2.8%. In the case of `CCN1CCN(c2cc(C)c3cc(NC(=O)c4cc(Cl)ccc4OC)ccc3n2)CC1`, the “activity change, negative = inhibition” value was 2.16%. Consider `CN(C(=O)COC(=O)c1cc(-c2ccco2)nc2ccccc12)C1CCS(=O)(=O)C1` (stereo not drawn), for which the Potency was 6.31 µM (active). Turning to `CCOc1ccc(NC(=O)C/C(C)=N/NC(=O)Cc2cccs2)cc1`, the “activity change, negative = inhibition” value was -8.22%. On the same count and under the same terms, in the case of `Cc1ccc(-c2nnc(SCC(=O)NCc3ccccc3)nc2-c2ccc(C)cc2)cc1` it was -9.01%.

Consider `O=C(Nc1cc(C(F)(F)F)ccc1Cl)c1nc2ccccc2nc1N1CCCCC1`, for which the “activity change, negative = inhibition” value was -8.05%.

With `COc1ccc(CCNC(=O)Cn2c(=O)cc(C(F)(F)F)c3c(C)nn(C)c32)c(OC)c1`, the “activity change, negative = inhibition” value was -11.4%. Consider `CCOc1cccc2sc(N3CCN(C(=O)C4CC4)CC3)nc12`, for which the “activity change, negative = inhibition” value was -10.9%. `Fc1ccc(Nc2nc(SCc3ccccc3Cl)nc3ccccc23)cc1`: the “activity change, negative = inhibition” value was -14.4%. Turning to `CCc1nnc(NC(=O)CSc2nnc(COc3ccc(C#N)cc3)n2-c2ccccc2)s1`, the “activity change, negative = inhibition” value was -0.262%. On the same count and under the same terms, then `CCc1nn(CC(=O)NCC(C)c2ccccc2)c(=O)c2cc3occc3n12` (stereo not drawn), with -12.9%; and `Cc1cc(Cl)ccc1OCC(=O)N(Cc1ccc(N(C)C)cc1)C1CCS(=O)(=O)C1` (stereo not drawn), with -16.1%; and `N#CCC(=O)N/N=C/c1ccc(SCC(=O)Nc2ccccc2)o1`, with -11.6%. Take `COc1ccc(NC(=O)c2ccco2)cc1NC(=O)COc1ccc(C)c(C)c1`: the Potency was 89.1 µM (active). On to `O=C1/C(=C\c2cccnc2)CN(Cc2ccccc2)C/C1=C\c1cccnc1`, for which the Potency was 50.1 µM (active). Turning to `C=C(C)C(=O)Nc1cccc(C2=NOC3(C2)C[C@H](C(N)=O)N(C(=O)C(c2ccccc2)c2ccccc2)C3)c1` (stereo partly drawn), the Potency was 3.98 µM (active). For `CC(C)C[C@H](NC(=O)[C@H](O)[C@H](N)Cc1ccccc1)C(=O)O`, the “activity change, negative = inhibition” value is -3.39% [at 57.1 µM].

As to `O=C(O)c1ccc(COc2c(F)c(F)cc(F)c2F)o1`, the Potency is 44.7 µM (active). Consider `CCN(CC)c1ccc(NS(=O)(=O)c2cc(-c3cc(C)no3)ccc2C)c(C)c1`, for which the “activity change, negative = inhibition” value is -12.1%.

Consider `Cc1ccc(CNC(=O)CCc2c(C)nc3c(c(C)nn3-c3ccccc3)c2C)cc1`, for which the “activity change, negative = inhibition” value was -5.61%. In the case of `COc1ccc2oc(C(=O)NCC(Cc3ccccc3)N(C)C)c(C)c2c1` (stereo not drawn), the “activity change, negative = inhibition” value is -5.61%.

As for `Cc1cccc2c1-c1sc(C(=O)Nc3ccc(F)cc3F)cc1CO2`, the “activity change, negative = inhibition” value is -2.34%. As for `COc1ccc(Br)cc1/C=N/Nc1ccc(S(=O)(=O)Nc2ccccc2C(=O)O)cc1[N+](=O)[O-]`, the Potency was 15.8 µM (active). In the case of `CCN(CC)CCNc1ncnc2c1cnn2-c1cc(Cl)ccc1C`, the “activity change, negative = inhibition” value is -10.7%. Regarding `COc1cc(OC)c(NC(=O)N2CC3CCCN3c3ccccc32)cc1Cl` (stereo not drawn), the “activity change, negative = inhibition” value was -7.73%. Take `CC(=O)Nc1ccc(NC(=O)C2CCCN(S(=O)(=O)c3ccc4c(c3)CCCC(=O)N4)C2)cc1` (stereo not drawn): the “activity change, negative = inhibition” value was -15.3%. On to `N=C1C(c2nc3ccccc3s2)=C(O)CN1NC(=O)c1ccc([N+](=O)[O-])cc1`, for which the Potency was 50.1 µM (active). On to `CCCN1CCN(C(=O)Cn2ncc3ccccc32)CC1`, for which the Potency is 25.1 µM (active). For the molecule `CCCc1cc(=O)[nH]c(SCC(=O)Nc2ccc(C(=O)Nc3ccccc3OC)cc2)n1`, the “activity change, negative = inhibition” value is -11.5%. As for `CC(C)Cn1c(=O)c2ccccc2n2c(CCC(=O)N3CCN(c4cccc(Cl)c4)CC3)nnc12`, the “activity change, negative = inhibition” value is -8.33%. Turning to `Cc1cccc(C)c1-n1ncc(C(=O)NCCCN2CCCCC2)c1C1CCN(C(=O)OC(C)(C)C)CC1`, the “activity change, negative = inhibition” value is -12.6%. On to `COc1ccc2c(c1)c(=O)c(C(=O)c1ccccc1)cn2CC(=O)Nc1ccc2c(c1)OCCO2`, for which the “activity change, negative = inhibition” value is -15.9%. On to `CC1CCN(C(=O)CCc2nnc3ccc(NCc4ccco4)nn23)CC1`, for which the “activity change, negative = inhibition” value was 0.0463%.

Values taken from PubChem BioAssay AID588591 (National Center for Advancing Translational Sciences (NCATS), 2011).
